Experimental findings from the supplement of paper PMC9492666 are described below.

Each structure is given as a SMILES string. Where a name gives a salt, the structure may show the parent alone.

The test system of one experiment is HCC1937. The experiment can be described thus: relative cell viability, compound + erastin, vs DMSO (fraction of DMSO control); higher = less growth inhibition. The note with it: 72 h.
The next experiment has as its system MDA-MB-231. Described as above. The note with it: 72 h.
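Also: viability read by CCK-8 kit in 96-well plates, part of a combination screen pairing lipid-metabolism-targeting compounds with erastin.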

`CCCCCCS(=O)(=O)NC(=O)c1ccc(CSCc2ccc(-c3ccccc3)cc2)cc1` + CCOc1ccccc1-n1c(C(C)N2CCN(C(=O)COc3ccc(Cl)cc3)CC2)nc2ccccc2c1=O [erastin]: the relative cell viability with HCC1937 stood at 0.705; in the experiment with MDA-MB-231 it was 0.733.

Consider `COc1ccc(CN2CCNCC2)c(OC)c1OC` [Trimetazidine dihydrochloride] + CCOc1ccccc1-n1c(C(C)N2CCN(C(=O)COc3ccc(Cl)cc3)CC2)nc2ccccc2c1=O [erastin], for which the values for the relative cell viability in the experiment with HCC1937 and in the experiment with MDA-MB-231 were 0.786 and 0.55, respectively.

Consider `CCc1c(-c2ccccc2)c(-c2ccccc2)nn1-c1ccccc1-c1cccc(OCC(=O)O)c1` + CCOc1ccccc1-n1c(C(C)N2CCN(C(=O)COc3ccc(Cl)cc3)CC2)nc2ccccc2c1=O [erastin], for which the relative cell viability was 0.84 with HCC1937 and 0.861 in the experiment with MDA-MB-231.

With `C[C@@H]1O[C@@H](O[C@H]2[C@H](Oc3cc(O)c4c(c3)O[C@H](c3ccc(O)cc3)CC4=O)O[C@H](CO)[C@@H](O)[C@@H]2O)[C@H](O)[C@H](O)[C@H]1O` [Naringin] + CCOc1ccccc1-n1c(C(C)N2CCN(C(=O)COc3ccc(Cl)cc3)CC2)nc2ccccc2c1=O [erastin], the relative cell viability in the experiment on HCC1937 turned out to be 0.902; with MDA-MB-231 it was 0.632.

Regarding `CC(=O)Oc1cc(C(F)(F)F)ccc1C(=O)O` [Triflusal] + CCOc1ccccc1-n1c(C(C)N2CCN(C(=O)COc3ccc(Cl)cc3)CC2)nc2ccccc2c1=O [erastin], the relative cell viability with HCC1937 was 0.751; in the experiment on MDA-MB-231, 0.648.

Consider `O=C(Nc1cccnc1)N1CCC(Cc2cccc(Oc3ccc(C(F)(F)F)cn3)c2)CC1` + CCOc1ccccc1-n1c(C(C)N2CCN(C(=O)COc3ccc(Cl)cc3)CC2)nc2ccccc2c1=O [erastin], for which the relative cell viability in the experiment with HCC1937 was 0.663; with MDA-MB-231, 0.374.

With `CCCc1cc(-c2nc(-c3ccc(C)cc3)cs2)ccn1` [Fatostatin] + CCOc1ccccc1-n1c(C(C)N2CCN(C(=O)COc3ccc(Cl)cc3)CC2)nc2ccccc2c1=O [erastin], the relative cell viability stood at 0.534 with HCC1937 and 0.595 with MDA-MB-231.

On to `Nc1cccc(S(=O)(=O)N2CCCN(S(=O)(=O)c3ccc4c(c3)OCCO4)CC2)c1` + CCOc1ccccc1-n1c(C(C)N2CCN(C(=O)COc3ccc(Cl)cc3)CC2)nc2ccccc2c1=O [erastin], for which the relative cell viability in the experiment on HCC1937 came out at 0.817; with MDA-MB-231 it was 0.553.

On to `O=C(CCCCCCCC(=O)NCCO)NCCO` [Adelmidrol] + CCOc1ccccc1-n1c(C(C)N2CCN(C(=O)COc3ccc(Cl)cc3)CC2)nc2ccccc2c1=O [erastin], for which the relative cell viability in the experiment on HCC1937 stood at 0.701; in the experiment with MDA-MB-231, 0.73.

`CC(=O)N1CCN(c2ccc(OCC3COC(Cn4ccnc4)(c4ccc(Cl)cc4Cl)O3)cc2)CC1` (stereo not given) [Ketoconazole] + CCOc1ccccc1-n1c(C(C)N2CCN(C(=O)COc3ccc(Cl)cc3)CC2)nc2ccccc2c1=O [erastin]: the relative cell viability in the experiment with HCC1937 amounted to 0.884; with MDA-MB-231, 0.602.
